Screening data (PubChem)
Compounds with a hit are over-represented: about 19% of the library has one in this group of screens.
DT40 TDP1 CPT = DT40-hTDP1 cell growth loss with CPT | chicken DT40 Tdp1-/-;hTDP1 cells + 20 nM CPT, ATP luminescence, 48 h | Potency, µM (doses to about 46.2 µM), inactives show top-dose activity change, negative = growth inhibition, usual class: inhibitors | actives 12% (n = 420,000) | AID 686979; further: nearly all actives have a fitted effect of over 55% in size
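Chicken DT40 Tdp1-/- cells complemented with human TDP1, 400 cells/well, exposed to compounds plus 20 nM camptothecin for at least 48 h at 37 C; viability read as ATP content by CellTiter-Glo luminescence.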
Gal4-VP16 FLuc = inhibits Gal4-VP16 luciferase reporter, ROR gamma counter-screen | Drosophila S2 Gal4-VP16 UAS-luciferase, luminescence, 20 h | Potency, µM (top dose mostly 53.6 µM), for the others: at the highest dose activity, negative = inhibition, most hits filed as inhibitors | actives 3.5% (n = 310,000);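 further: Gal4-VP16 expression switched on by copper sulfate through the metallothionein promoter; nearly all actives have a fitted effect of over 50% in size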
TDP1 cell noCPT = qHTS for Inhibitors of human tyrosyl-DNA phosphodiesterase 1 (TDP1): qHTS in cells in absence of CPT | DT40 Tdp1-/- hTDP1 cells, no CPT, ATP luminescence, 48 h | AID 686978, 2013 | Potency, µM (highest dose often 46.2 µM), inactives show at the highest dose activity change, negative = growth inhibition, actives largely listed as inhibitors | actives 15% (n = 420,000); further: nearly all actives have a fitted effect of over 55% in size
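DT40 Tdp1-/-;hTDP1 cells, no CPT (DMSO vehicle only), 400 cells/well; compounds pin-transferred; ≥48 hr, 37 °C; CellTiter-Glo 30 min RT dark, luminescence read.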
RORg inh = inhibitors of mouse ROR gamma transcriptional activity | P51450 | Potency, µM (top dose mostly 53.6 µM), without a hit: at the top dose activity change, negative = inhibition, actives largely listed as inhibitors | actives 5.4% (n = 310,000) | Drosophila S2 Gal4-RORgamma UAS-luciferase reporter, 20 h; further: nearly all actives have a fitted effect of over 60% in size
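Luminescence from a UAS-regulated Photinus luciferase reporter in stably transfected Drosophila Schneider cells is measured; decreased signal marks ROR gamma inhibition. Fusion expression is induced by 700 uM copper sulfate for 20 hr.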
TDP1 block = inhibitors of human tyrosyl-DNA phosphodiesterase TDP1. Q9NUW8. recombinant TDP1, AlphaScreen DNA substrate cleavage. Potency, µM (titrated, usually from 130 µM), inactives show at the top dose activity change, negative = inhibition, most hits filed as inhibitors. actives 0.28% (n = 350,000). AID 485290; further: nearly all actives have a fitted effect of over 40% in size
Target sequence (Q9NUW8 whole entry, looked up): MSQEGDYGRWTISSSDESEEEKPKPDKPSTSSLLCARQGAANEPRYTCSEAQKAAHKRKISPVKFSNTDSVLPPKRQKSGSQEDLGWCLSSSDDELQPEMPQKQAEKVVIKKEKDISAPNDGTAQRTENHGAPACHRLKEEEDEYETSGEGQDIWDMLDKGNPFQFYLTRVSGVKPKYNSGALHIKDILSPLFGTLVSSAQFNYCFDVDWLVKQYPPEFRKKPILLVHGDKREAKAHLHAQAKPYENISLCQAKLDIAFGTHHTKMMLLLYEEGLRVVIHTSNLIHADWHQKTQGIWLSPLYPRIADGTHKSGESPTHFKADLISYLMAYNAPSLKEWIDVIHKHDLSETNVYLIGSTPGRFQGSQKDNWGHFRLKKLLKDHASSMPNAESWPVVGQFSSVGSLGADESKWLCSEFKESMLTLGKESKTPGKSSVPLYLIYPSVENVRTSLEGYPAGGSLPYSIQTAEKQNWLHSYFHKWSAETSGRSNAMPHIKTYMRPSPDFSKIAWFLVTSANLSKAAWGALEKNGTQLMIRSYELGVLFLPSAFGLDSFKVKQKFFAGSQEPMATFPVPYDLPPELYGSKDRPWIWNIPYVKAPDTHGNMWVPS
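E. coli-derived human Tdp1, 1 nM final. Cpd preinc 15 min RT; substrate 15 nM final, 5 min RT; AS bead mix 10 ug/ml final, 10 min RT. Signal loss = tyrosine-FITC cleavage. No-enzyme wells = max signal.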
Numbers without * were called inactive; ? = inconclusive; · = no result given; [ ] = another dose, or the depositor's remark. The call rests on the fitted dose curve; in most records, active means well fitted curve in the direction sought with a large enough effect; inconclusive means small, poorly fitted or top-dose-only effect, or another doubt; inactive means no such curve, though single readings can be large; an effect the other way counts as inactive or inconclusive. On the % scale 0 is the no-effect control and ±100 the full control effect; potency means the concentration at half of the fitted maximal effect.

SMILES | DT40 TDP1 CPT | Gal4-VP16 FLuc | TDP1 cell noCPT | RORg inh | TDP1 block
CCn1c(SCC(=O)N/N=C/c2ccc(C)o2)nnc1-c1ccccc1 | -2% | -2%[0.365 µM] | -14% | -13% | 5%
CCSc1ccc([C@@H]2[C@@H]3C(=O)N(CC)C(=O)[C@@H]3[C@]3(C(=O)OC)CCCN23)cc1 | ? | · | 23µM* | · | 6%
COC(=O)c1cc(OC)c(OC)cc1NC(=S)N1CCCC1 | 3% | -10% | 0% | 17% | -5%
O=C(N/N=C/c1cc(Br)cs1)c1ccccc1[N+](=O)[O-] | ? | 7.9µM* | ? | 5.6µM* | 5%
COc1cc(C)nc(SCC(N)=O)n1 | -1% | 1% | -1% | -3% | 5%
COc1ccc2nc(N=NC3=C(O)CC(C)(C)CC3=O)sc2c1 | 5.2µM* | ? | 5.8µM* | 11µM* | 10%
Cc1cc(F)ccc1NCc1ccccc1-c1nnc(-c2ccccc2Cl)o1 | ? | · | 21µM* | · | 0%[12.3 µM]
O=C(Nc1ccc2nc(SCc3ccccc3)sc2c1)c1cccc(F)c1 | -27% | · | -26% | · | -2%
O=C(CN(Cc1ccc(F)cc1)C(=O)c1csnn1)NCc1ccc2c(c1)OCO2 | -3% | 0% | ? | -29% | 1%
COc1ccc(C)cc1NC(=O)CN1C(=O)COc2ccc(S(=O)(=O)NC3CCCC3)cc21 | 2% | · | -27% | · | 5%
CN1/C(=C/C(=O)COC(=O)CN2C(=O)C3CC=CCC3C2=O)C(C)(C)c2ccccc21 (stereo not given) | ? | · | 16µM* | · | ·
O=C(CC1SC(=Nc2ccc(OC(F)F)cc2)N(CCN2CCOCC2)C1=O)Nc1ccccc1 (stereo not given) | 16µM* | -12% | ? | ? | ·
COc1ccc(SCC(=O)Nc2ccc(N3CCN(C)CC3)c(F)c2)cc1 | -19% | 2%[10 µM] | ? | -2% | -3%
CCOC(=O)CC(=O)CSc1nccc(-c2cccnc2)n1 | -18% | 6% | ? | 23% | 4%
CC(=O)c1ccc(Nc2cc(C)nc3nc(Cc4ccccc4)nn23)cc1 | ? | · | -17% | · | 5%
COc1cc(CC(=O)OCC(=O)Nc2sccc2C(N)=O)cc(OC)c1OC | 29µM* | ? | 16µM* | -68% | 5%
Cc1ccccc1-c1ccc2ncnc(NCc3cccs3)c2c1 | ? | -9% | ? | 28% | ·
CCOC(=O)c1scc(-c2ccccc2)c1S(=O)(=O)Nc1ccccc1OC | 18µM* | · | 21µM* | · | 6%
COc1ccc(NC(=O)c2ccco2)cc1NC(=O)c1cc2ccccc2o1 | 23µM* | 1% | 15µM* | 12% | 8%
CCC(c1nnnn1CC1CCCO1)N(CCCO)Cc1cc2cccc(C)c2[nH]c1=O (stereo not given) | ? | -9% | -20% | 20% | 5%
COc1ccc(C2C(C(=O)Nc3cc(OC)c(OC)c(OC)c3)c3ccccc3C(=O)N2C)cc1 (stereo not given) | 1.5µM* | 2% | 1.8µM* | 29% | 3%
CCc1nnc(NC(=O)c2ccc(OC)cc2)s1 | -16% | -22%[10 µM] | 8% | 7.9µM* | 3%
COc1ccc(S(=O)(=O)N(C)c2nc3ccccc3n3c(CC(C)C)nnc23)cc1 | 26µM* | -7% | 21µM* | 44% | 2%
Cn1c(=O)c2c(ncn2Cc2cccc(Cl)c2)n(C)c1=O | ? | -4% | ? | 18% | 8%
CCOCCCN(C)C1CCN(C(=O)c2oc3ccccc3c2NC(=O)Cc2ccc(F)cc2)CC1 | -21% | 5% | -1% | -2% | 3%
SMILES | DT40 TDP1 CPT | Gal4-VP16 FLuc | TDP1 cell noCPT | RORg inh | TDP1 block
CC(C)CNC1=CC(=O)CC(c2ccco2)C1 (stereo not given) | -26% | 3% | -5% | -2% | ·
COc1cc(C2C3=C(CC(c4ccco4)CC3=O)Nc3ccccc3N2C(C)=O)cc(OC)c1OC (stereo not given) | -15% | -3% | -13% | 11% | -2%
Cc1cc(N2CCN(c3cccc(C)c3C)CC2)n2cnnc2n1 | ? | · | ? | · | 5%
CCOC(=O)C1=NOC(CN(c2ccccc2)S(=O)(=O)c2ccc(Cl)cc2)C1 (stereo not given) | 6% | -15% | 5% | 13% | -4%
CCN(CC)CCN(C(=O)c1ccc(C(=O)c2ccccc2)cc1)c1nc2c(OC)cccc2s1 | ? | -5% | -23% | -30% | 10%
COc1ccccc1Cc1c(C(C)(C)C)nc2cc(C)c(Br)c(C)n12 | 26µM* | · | 16µM* | · | ·
CC(=O)Nc1cccc(NC(=O)c2ccc(Br)cc2)c1 | 1% | 0% | ? | ? | 4%
COc1ccc(OC)c(C2C(C(=O)O)c3ccccc3C(=O)N2C)c1 (stereo not given) | 4% | 4% | 5% | 9% | 5%
Cc1cccc(NC(=S)N(c2ccccc2)C(C)C)c1C | ? | 25µM* | ? | 14µM* | 5%
CCCOc1ccccc1C(=O)Nc1ccc(S(=O)(=O)N2CCN(C)CC2)cc1 | 18µM* | 8% | 16µM* | 0% | 5%
COc1ccc(-c2csc(NC(=O)Nc3ccccc3)n2)cc1 | -29% | 5% | -20% | 0% | ·
COc1ccc(Cl)cc1-c1cc(C(=O)NCc2ccc(F)cc2)[nH]n1 | 6.5µM* | · | 8.2µM* | · | ·
O=S(=O)(Nc1cccc(-c2cn3cccnc3n2)c1)c1ccc(-c2ccccc2)cc1 | ? | ? | 15µM* | ? | 3%
CC(=O)N1CCC2(CC1)CCN(c1ccc(-c3ccccc3)cc1)CC2 | 10µM* | ? | 8.2µM* | -12% | ·
Nc1nc(CCOc2ccc(F)cc2)cs1 | 3% | ? | -6% | 16% | 3%
CCN(C(=O)Cn1cnc2onc(-c3ccc(F)cc3)c2c1=O)c1ccc(OC)cc1 | 18µM* | · | 12µM* | · | 4%
c1coc(-c2nc3ccccc3nc2-c2ccco2)c1 | 18µM* | 3% | ? | 0% | ·
CNC(=S)N1CCc2sccc2C1C (stereo not given) | 20% | -7% | 14% | -15% | 0%
Cc1nc(CCNC(=O)CC2C(=O)NCCN2Cc2ccccc2F)sc1C (stereo not given) | 6% | 4% | -1% | -3% | 8%
CC1CCN(CC(O)COCCC23CC4CC(CC(C4)C2)C3)CC1 (stereo not given) | 21µM* | 0% | 21µM* | 7% | 0%
Clc1cccc(Nc2ncnc3c2nc2n3CCCCC2)c1 | 8.2µM* | · | 9.2µM* | · | 5%
